Screening data: PubChem BioAssay, National Center for Advancing Translational Sciences (NCATS)
Most compounds without a hit are left out; they make up all but 2.7% or so of the library.
ALOX12 inh – blocks human arachidonate 12S-lipoxygenase | Potency, µM (top dose mostly 108 µM), inactives show at the highest dose activity change, negative = inhibition, hits mostly inhibitors | purified 12hLO, xylenol orange hydroperoxide absorbance | AID 1671190 | 1.1% of 580,000 active | P18054; note: potency is the fitted concentration of half-maximal effect; % is set by controls: 0 for no effect and ±100 for the full control effect
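Purified human 12hLO at 150 nM in 25 mM Hepes, 0.01% Triton X-100, pH 7.0, preincubated 15 min at room temperature with compound. Reaction started with 40 uM arachidonic acid, 30 min at room temperature. Hydroperoxide measured by Fe-xylenol orange, 573/405 nm absorbance ratio.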
LDHA inh – inhibitors of human lactate dehydrogenase A | purified LDHA, NADH/diaphorase-resazurin fluorescence; active compounds read low | P00338 | activity change, % (values are at about 110 or 230 µM) | 0.15% of 480,000 active; in the data active = activity change below about -30%; inconclusive = mostly about -25% to -30%;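 note: plate controls were DMSO wells for no effect and wells without enzyme for full effect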
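Human LDH5 (2 nM) was incubated with 0.06 mM NADH and 0.2 mM pyruvate for 5 min at room temperature in Tris pH 7.4. Remaining NADH was coupled through diaphorase/resazurin, and resorufin fluorescence was read at 0 and 20 min.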
A549 tox – A549 cytotoxicity, counter-screen for Nrf2 inhibitors. A549 ARE-Fluc cells, CellTiter-Fluor viability, 18-24 h. Potency, µM (doses to about 46 µM), for inactives: at the highest dose activity change, negative = cytotoxicity, usual class: inhibitors. 0.16% of 390,000 active. AID 504648; note: potency is the fitted concentration of half-maximal effect; % is set by controls: 0 for no effect and ±100 for the full control effect
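A549 ARE_Fluc cells in 5% FBS OPTI-MEM were exposed to compounds in concentration-response for 18-24 h at 37 deg C. Viability was read by CellTiter-Fluor fluorescence (Ex 405/Em 525) after 30 min, before the luciferase read.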
Nrf2 inh – inhibitors of Nrf2 signaling; A549 ARE-Fluc reporter, luciferase luminescence, 18-24 h; 2.1% of 360,000 active; Potency, µM (titrated, usually from 46 µM), for inactives: at the top dose activity change, negative = inhibition, most hits filed as inhibitors; AID 504444; note: potency is the fitted concentration of half-maximal effect; % is set by controls: 0 for no effect and ±100 for the full control effect; nearly all actives have a fitted effect of over 60% in size
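Concentration-response testing used A549 ARE_Fluc cells at 5000 cells/well. Following an 18-24 h compound incubation, viability was read by fluorescence (Ex 405/Em 525) and luciferase output by luminescence.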
Nrf2 ARE act – activators of Nrf2 (ARE) signaling; AID 624171; Potency, µM (titrated, usually from 46.1 µM), for the others: at the highest dose activation, most hits filed as activators; AREc32 ARE-luciferase reporter (MCF7-derived line), luminescence, 24 h; 0.31% of 410,000 active; note: potency is the fitted concentration of half-maximal effect; % of control where 0% means no effect; nearly all actives have a fitted effect of over 65% in size
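ARE activation measured as luciferase luminescence (Steady-Glo, 30 min RT) in AREc32_Fluc cells after 24 hr compound exposure at 37 deg C, 5% CO2; cells seeded overnight at 1000/well in OPTI-MEM, 5% FBS.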
mIDH1 inhibitor – blocks human mutant IDH1 R132H enzyme; IDH1-R132H enzyme, NADPH consumption, diaphorase/resazurin fluorescence; Potency, µM (highest dose often 76.6 µM), inactives show top-dose activity change, negative = inhibition, usual class: inhibitors; AID 602179; O75874; 0.093% of 390,000 active; note: potency is the fitted concentration of half-maximal effect; % is set by controls: 0 for no effect and ±100 for the full control effect; nearly all actives have a fitted effect of over 65% in size
Target sequence (O75874 whole entry R132H, stated change not applied): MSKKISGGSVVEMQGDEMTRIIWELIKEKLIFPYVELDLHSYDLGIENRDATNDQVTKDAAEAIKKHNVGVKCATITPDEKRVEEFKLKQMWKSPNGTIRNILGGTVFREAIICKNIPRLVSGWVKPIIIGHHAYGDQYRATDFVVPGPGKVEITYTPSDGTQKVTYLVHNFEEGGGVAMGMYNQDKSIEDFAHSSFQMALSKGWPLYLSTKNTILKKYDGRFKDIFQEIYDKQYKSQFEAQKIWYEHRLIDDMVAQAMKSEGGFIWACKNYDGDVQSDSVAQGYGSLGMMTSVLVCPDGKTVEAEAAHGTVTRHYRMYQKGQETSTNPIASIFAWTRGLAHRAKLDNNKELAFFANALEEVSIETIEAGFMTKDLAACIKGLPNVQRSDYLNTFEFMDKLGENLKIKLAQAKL
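IDH1-R132H (0.5 ug/mL dispensed) in pH 7.5 Tris buffer was preincubated 30 min with compound, then given a substrate mix of 0.016 mM NADPH and 2 mM alpha-KG for 80 min at room temperature; remaining NADPH was read by diaphorase/resazurin fluorescence.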
Numbers without * were called inactive; ! = not confirmed by another sample; [ ] = another dose, or the depositor's remark. Unless noted, calls come from the whole dose curve; as a rule, active = well fitted curve in the direction sought with a large enough effect; inconclusive = small, poorly fitted or top-dose-only effect, or another doubt; inactive = no such curve, though single readings can be large; an effect the other way counts as inactive or inconclusive.

COc1ccc(/C=C2\SC(=S)N(C(Cc3ccccc3)C(=O)O)C2=O)cc1 (stereo not given) was read as ALOX12 inh 18µM*, LDHA inh -12, A549 tox -15%, Nrf2 inh 0%, Nrf2 ARE act 1% and mIDH1 inhibitor -9%.
C=CCn1c(C)cc(C(=O)Cn2nc(C(=O)O)c3ccccc3c2=O)c1C was read as ALOX12 inh 2%, LDHA inh -2, A549 tox -1%, Nrf2 inh 15µM*, Nrf2 ARE act 4% and mIDH1 inhibitor 14%.
For CC(C)C[C@@H](NC(=O)C1=C[C@@H](NS(=O)(=O)c2cccc(C(F)(F)F)c2)[C@@H](O)[C@H](O)C1)C(N)=O the results were ALOX12 inh 40µM*.
For CSc1nc(N)n2nc(-c3ccccc3)cc2n1 the results were ALOX12 inh inactive, LDHA inh -8, A549 tox 0%, Nrf2 inh inconclusive, Nrf2 ARE act 7.9µM* and mIDH1 inhibitor -8%.
`CCCn1c(=O)n(CC(=O)N(C)CC(=O)Nc2ccccc2Br)c2ccccc21` gave ALOX12 inh -13% and LDHA inh 1.
COc1ccc(/C(O)=C2/C(=O)C(=O)N(Cc3ccco3)C2c2cccs2)cc1 (stereo not given) was read as ALOX12 inh 20µM*, LDHA inh 3, A549 tox 0%, Nrf2 inh 2%, Nrf2 ARE act 1% and mIDH1 inhibitor -2%.
Screening CN(C(=O)C(C)(C)C)c1ccc(OCC(=O)N2CCc3ccccc3C2)cc1 returned ALOX12 inh -8%, LDHA inh -4, A549 tox -1%, Nrf2 inh 10µM*, Nrf2 ARE act 2% and mIDH1 inhibitor 5%.
`c1ccc(CNc2nc(Nc3ccccc3)nc3ccccc23)cc1` gave ALOX12 inh inconclusive and LDHA inh 2.
`CCS(=O)(=O)N1CCc2cc(C(=O)NCCc3ccc(OC)c(OC)c3)ccc21` gave ALOX12 inh -21%, LDHA inh -9, A549 tox inconclusive, Nrf2 inh 18µM*, Nrf2 ARE act 1% and mIDH1 inhibitor 1%.
For O=C(Nc1ccccn1)c1ccc(Cl)c(S(=O)(=O)N2CCc3ccccc32)c1 the results were ALOX12 inh 193%, LDHA inh 1, A549 tox -23%, Nrf2 inh 21µM*, Nrf2 ARE act -1% and mIDH1 inhibitor 15%.
For COc1ccc(-c2csc(NCC(C)C)n2)cc1OC the results were ALOX12 inh inconclusive and LDHA inh 0.
Screening N=c1c2c(ncn1-c1ccccc1)Oc1ccc3ccccc3c1C2c1ccc2c(c1)OCCO2 (stereo not given) returned LDHA inh 0, A549 tox inconclusive and Nrf2 inh inconclusive.
`O=C(COC(=O)c1c2c(nc3ccccc13)/C(=C/c1ccco1)CC2)NC1CCCC1` gave ALOX12 inh 25µM*, LDHA inh 7, A549 tox inconclusive, Nrf2 inh 5%, Nrf2 ARE act 10% and mIDH1 inhibitor 0%.
Screening O=C(c1cccc(F)c1)N1CCC2(CC1)NC(=O)N(Cc1ccc(F)cc1)C2=O returned ALOX12 inh 17%.
Cc1ccc(NC(=O)c2cnc3cc(C)ccn3c2=O)c(C)c1 was read as ALOX12 inh -21%, LDHA inh 0, A549 tox -18%, Nrf2 inh inconclusive, Nrf2 ARE act 3% and mIDH1 inhibitor 1%.
